# NALP1 yeast inh – blocks the NALP1 inflammasome reconstituted in yeast | S. cerevisiae NALP1/ASC/caspase-1 growth, X-gal OD620, 72 h | inhibition, % at 10 µM | 280,000 compounds, 0.61% hits | AID 2071; in the data active means inhibition mostly above about 24%, no sharp cut-off; inactive means mostly below about 32%
# V-ATPase pHluor – alters yeast V-ATPase proton transport. S. cerevisiae, pHLuorin cytosolic pH fluorescence. 350,000 compounds, 0.37% hits. AID 504577. response, % at 10 µM; in the data active means response mostly above about 7.3%, no sharp cut-off; inactive means mostly below about 5.4%; further: actives read high
# TIM10 inh – TIM10 yeast growth inhibition. inhibition, % at 10 µM. S. cerevisiae TIM10 strain growth, BacTiter-Glo luminescence, 24 h. AID 463195. 330,000 compounds, 1.4% hits;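 active means inhibition of 40% or more at the single tested concentration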;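 further: wild-type TIM10 isogenic control strain grown at permissive 25 °C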
# NALP3 yeast inh – NALP3 inhibition in yeast; Yeast reconstituted NLRP3/ASC/caspase-1, beta-gal luminescence, 24 h; inhibition, % at 10 µM; 330,000 compounds, 0.39% hits;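 active means inhibition of 50% or more; inactive means inhibition below 50%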
# tim23-1 inh – inhibits growth of tim23-1 mutant yeast | S. cerevisiae tim23-1 growth, BacTiter-Glo luminescence, 24 h | inhibition, % at 20 µM | 330,000 compounds, 1.3% hits;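 active means growth inhibition of the mutant yeast at or above 50%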;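 further: temperature-sensitive mutant grown at 25 °C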
# tim10-1 inh – inhibits growth of tim10-1 mutant yeast | S. cerevisiae tim10-1 ts strain growth, BacTiter-Glo, 24 h | 330,000 compounds, 2.2% hits | inhibition, % at 20 µM;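 active means inhibition of at least 40%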;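 further: mutant grown at 25 °C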
# Numbers stand for hits; i = inactive; nt = no result shown. This is a sample that favours compounds with a hit; in the whole collection about 4.2% have one here.
SMILES,NALP1 yeast inh,V-ATPase pHluor,TIM10 inh,NALP3 yeast inh,tim23-1 inh,tim10-1 inh
CC1CCN(C(C(=O)Nc2ccc(C(C)C)cc2)c2ccc3c(c2)OCO3)CC1 (configuration not stated),38,i,i,i,i,i
O=C(CNC(=O)c1ccc2ccccc2c1)NCc1ccccc1F,i,i,i,i,i,i
O=C(O)CCCCCNC(=O)OCC1c2ccccc2-c2ccccc21,i,i,i,i,i,i
Cc1c(/C=N/NC(=O)CNc2ccccc2)c2ccccn2c1C(=O)c1ccc(Cl)cc1,i,i,i,i,i,i
CN1CCN(S(=O)(=O)c2ccc(NC(=S)NC(=O)C(C)(C)C)cc2)CC1,80,i,i,i,i,i
CC1CCc2cc(F)cc3c(=O)c(C(=O)O)cn1c23 (configuration not stated),102,i,i,i,i,i
COc1cc(/C=C2\SC(=S)N(CCC(=O)Nc3ccccc3)C2=O)cc(OC)c1OC,29,i,i,i,i,i
Cc1c(C)c(C)c(S(=O)(=O)N2CCSCC2)c(C)c1C,i,20,i,i,i,i
Cc1cc(C)nc(Sc2nc(Nc3ccccc3)nc(Sc3nc(C)cc(C)n3)n2)n1,i,i,i,i,i,i
O=S(=O)(c1cccc(C(F)(F)F)c1)N1CCC(c2cc(-c3cccc4ccccc34)n[nH]2)CC1,36.7,i,i,i,i,i
COC(=O)C1CCN(Cc2c(C(=O)N3C[C@@H](C)O[C@@H](C)C3)nc3ccc(Cl)cn23)CC1,i,i,i,i,i,i
Cc1ccccc1S(=O)(=O)Oc1ccc2ccc(O)cc2c1,i,i,i,i,i,i
Oc1c(Br)cc(Br)cc1/C=N/Nc1ccc(Cl)nn1,41,i,nt,nt,nt,nt
O=C(c1ccc(Cl)cc1)N1CCCC(C(=O)N2CCN(c3ccccc3)CC2)C1 (configuration not stated),43.5,i,i,i,i,i
O=C(CNC(=O)c1sc2ccccc2c1Cl)Nc1ccccc1F,nt,i,i,i,i,i
COc1cc2c(cc1OC)C(C)N(C(=O)Nc1cc(C)cc(C)c1)CC2 (configuration not stated),i,i,i,i,i,i
CCc1c(C2(O)CCCCC2)[nH]c2ccc(C(F)(F)F)cc12,i,i,i,i,i,i
COCCCn1c(O)c(/C=C2\N=C(C#N)C(=Nc3ccc(C)cc3)O2)sc1=S,i,i,i,i,i,i
COc1ccc(-c2cc(C(=O)OCC(=O)N(C)C)c3ccccc3n2)cc1,i,i,i,i,i,i
CCOc1cc(CNCCO)cc(Br)c1OCc1ccccc1Cl,32,i,i,i,i,i
CCOc1cc(C)c(S(=O)(=O)Nc2ccc(Cl)cn2)cc1C,i,i,i,i,i,i
CCc1[nH]nc2c1C(c1ccsc1)C(C#N)=C(N)O2 (configuration not stated),i,i,i,i,i,i
O=C(NC(=S)Nc1ccccc1O)c1cncc(Br)c1,nt,i,i,i,i,i
COc1nccnc1NS(=O)(=O)c1ccc(NC(=O)c2cccc(C)c2)cc1,i,i,i,i,i,i
CCOC(=O)C1C(=O)NC(N2CCCCC2)=NC1c1ccco1 (configuration not stated),i,15,i,i,i,i
SMILES,NALP1 yeast inh,V-ATPase pHluor,TIM10 inh,NALP3 yeast inh,tim23-1 inh,tim10-1 inh
O=C(CN1CCN(c2ccccc2)CC1)c1ccc2cc[nH]c2c1,37.7,i,i,i,i,i
CC(=O)Nc1nn(C)c2nc(C)cc(C)c12,i,i,i,i,i,i
Nc1nc(SCc2ccc(Cl)cc2Cl)nc2nc3c(cc12)CCCC3,i,127.7,i,i,i,i
Cc1ccc(CN2CC(C(=O)N3CCN(S(=O)(=O)c4cccc(F)c4)CC3)CC2=O)cc1 (configuration not stated),nt,i,i,i,i,i
COc1ccc(/C=N/NC(=O)CNC(=O)c2ccncc2)cc1,i,i,i,i,i,i
CCOC(=O)c1ccc(NC(=O)Cn2nc(C)c3ccccc3c2=O)cc1,i,i,i,i,i,i
COc1ccc(CNC(=O)CN2CCN(C(c3ccccc3)c3ccccc3)CC2)cc1,37,i,i,i,i,i
CC(=O)Nc1ccc(Cc2ccc3[nH]c(=O)cc(C)c3c2)cc1,i,nt,i,i,i,i
COc1ccccc1NC(=O)C(C)OC(=O)Cc1n[nH]c(=O)c2ccccc12 (configuration not stated),nt,16,i,i,i,i
CN(Cc1ccnc2ccccc12)C(=O)C1CCC(=O)N(Cc2ccccc2F)C1 (configuration not stated),i,i,i,i,i,i
CCCn1c(SCC(=O)Nc2nnc(CC)s2)nnc1-c1ccncc1,30.3,i,i,i,i,i
COc1ccccc1C(=O)C1CCCN(C(=O)c2ccccc2C(C)=O)C1 (configuration not stated),27,i,i,i,i,i
COc1cc(/C=C2\C(=O)ON=C2c2ccccc2)cc(Br)c1O,i,i,i,i,i,i
CCOC(=O)c1ccccc1NC(=O)C1CC(=O)N(C2CCCC2)C1 (configuration not stated),nt,i,nt,nt,nt,nt
NC(=O)CN1CCOCCOCCN(CC(N)=O)CCOCC1,39,i,i,i,i,i
C(=C\c1ccco1)/C=N/n1cnnc1,21.5,i,i,i,i,i
COc1cccc(CN2CCN(CCCc3ccccc3)C(CCO)C2)c1O (configuration not stated),i,i,i,i,i,i
Cc1ccccc1C#N,nt,i,i,i,i,i
O=c1c2c(nc3n1CCS3)c1cc(F)ccc1n2Cc1cc(=O)n2cc(Cl)ccc2n1,nt,nt,i,i,i,i
O=C(O)c1cccnc1SC1CC(=O)N(CCc2ccccc2)C1=O (configuration not stated),39.7,i,i,i,i,i
COc1ccc(C(=O)NC(=S)N2CCOCC2)cc1[N+](=O)[O-],i,i,i,i,i,i
CCOC(=O)c1c(NC(C)=O)sc2c(OCC(O)CNC(C)(C)C)c(Br)ccc12 (configuration not stated),26.1,i,i,i,i,i
COc1ccccc1CNC(=O)c1cc2ccccc2oc1=O,28,i,i,i,i,i
COc1ccc(S(=O)(=O)N2CCCC(C(=O)NC3CCCCC3)C2)cc1 (configuration not stated),33.6,i,i,i,i,i
COc1cccc(/C=C/C(=O)c2ccc[nH]2)c1,41.6,i,i,i,i,i
SMILES,NALP1 yeast inh,V-ATPase pHluor,TIM10 inh,NALP3 yeast inh,tim23-1 inh,tim10-1 inh
CC1CCN(c2nc(CN3CCCCC3)nc3scc(-c4ccccc4)c23)CC1,50.2,i,i,i,i,i
O=C(CCn1c(=O)oc2ccc(Cl)cc21)N1CCN(Cc2ccccc2)CC1,i,i,i,i,i,i
Cc1cc(S(=O)(=O)ON2C(=O)c3ccccc3C2=O)ccc1F,i,11,nt,nt,nt,nt
Cc1cc(C)c(C)c(S(=O)(=O)NCc2ccc(C(=O)NCC3CCCO3)cc2)c1C (configuration not stated),i,i,i,i,i,i
CCC(C)c1ccccc1NC(=O)CN1CCN(C/C=C/c2ccccc2)CC1 (configuration not stated),53,i,i,i,i,i
COc1ccc(OC)c(NS(=O)(=O)Cc2ccccc2)c1,42,nt,i,i,i,i
CCc1c(C)nc2ncnn2c1Nc1ccc(C#N)c(Cl)c1,30.1,i,i,i,i,i

# Assay outcomes deposited in PubChem BioAssay by several laboratories.
